{
  "source": "PubChem BioAssay AID488969",
  "about": "(Vanderbilt High Throughput Screening Facility, 2010)",
  "note": "Whole data set: some 110,000 compounds, median “z-score” near -0.1, cut for the highest 2% near 2. Only a selection was taken, and the highest values are over-represented in it overall. Calls of active or inactive are those of the source.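 Rule for the calls: active = z-score in the third read window above 3 or below -3; inactive = the rest.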",
  "data": [
    {"target": "Metabotropic glutamate receptor 8 (Rattus norvegicus) (UniProt P70579)", "sequence (P70579 whole entry, looked up)": "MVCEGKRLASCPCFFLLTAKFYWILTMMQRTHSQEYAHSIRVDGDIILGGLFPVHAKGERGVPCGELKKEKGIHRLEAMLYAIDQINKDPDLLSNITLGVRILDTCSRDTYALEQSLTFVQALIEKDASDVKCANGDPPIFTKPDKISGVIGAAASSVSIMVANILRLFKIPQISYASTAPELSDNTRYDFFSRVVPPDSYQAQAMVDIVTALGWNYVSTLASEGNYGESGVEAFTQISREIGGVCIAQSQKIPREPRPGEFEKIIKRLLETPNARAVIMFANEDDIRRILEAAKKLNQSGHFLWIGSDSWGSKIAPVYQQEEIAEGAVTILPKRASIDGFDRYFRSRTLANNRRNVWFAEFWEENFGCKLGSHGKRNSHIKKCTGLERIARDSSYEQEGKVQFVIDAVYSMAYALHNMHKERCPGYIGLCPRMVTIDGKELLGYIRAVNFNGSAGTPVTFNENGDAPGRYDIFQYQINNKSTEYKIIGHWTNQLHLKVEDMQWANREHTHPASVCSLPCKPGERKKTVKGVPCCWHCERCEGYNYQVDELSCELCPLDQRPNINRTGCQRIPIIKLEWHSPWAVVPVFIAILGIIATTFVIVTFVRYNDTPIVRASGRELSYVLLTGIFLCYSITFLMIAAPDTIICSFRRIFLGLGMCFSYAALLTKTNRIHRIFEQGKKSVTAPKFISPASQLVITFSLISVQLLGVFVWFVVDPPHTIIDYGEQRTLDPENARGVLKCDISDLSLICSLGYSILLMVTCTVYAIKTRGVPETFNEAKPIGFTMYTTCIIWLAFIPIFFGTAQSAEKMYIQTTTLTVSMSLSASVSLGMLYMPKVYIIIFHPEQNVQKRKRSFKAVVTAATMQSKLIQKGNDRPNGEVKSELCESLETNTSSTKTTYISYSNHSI", "assay": "rat mGluR8 modulators via GIRK flux, primary screen, cell-based, thallium flux, HTS (AID 488969)", "details": "HEK293 rat mGluR8, GIRK (G protein-gated inwardly rectifying potassium channel) thallium flux, FluoZin2; at 10 µM; stronger effect = higher value", "values": [
      {"smiles": "CCn1c(P(C)(=O)O)nc2ccccc21", "z-score": -0.338},
      {"smiles": "CCCCCSc1cc(OC)c(CCNC)cc1OC", "z-score": 0.115},
      {"smiles": "CC(C(N)=O)N1CC(c2ccc(Cl)cc2)CC1=O", "note": "(stereo not given)", "z-score": -0.161},
      {"smiles": "CCCCCCCC(=O)NC(Oc1ccccc1[N+](=O)[O-])C(Cl)(Cl)Cl", "note": "(stereo not given)", "z-score": 0.238},
      {"smiles": "CCN(CC)c1ccc(CN2CC=C(c3ccc(F)cc3)CC2)cc1", "z-score": 0.0485},
      {"smiles": "CC(NC1CCCCC1)C(O)C12CC3CC(CC(C3)C1)C2", "note": "(stereo not given)", "z-score": 2.39},
      {"smiles": "Cc1cccc(N2C(=O)NC(=O)/C(=C\\c3cccn3-c3ccc(Cl)cc3)C2=O)c1", "z-score": -0.0172},
      {"smiles": "O=P(OCC(F)(F)C(F)F)(N1CCCCC1)N1CCCCC1", "z-score": -0.0155},
      {"smiles": "OC(Cc1ccccc1)(c1ccccc1)C1CN2CCC1CC2", "note": "(stereo not given)", "z-score": 2},
      {"smiles": "CCOC(=O)C1CCN(/C=C2/C(=O)NC(=O)N(c3ccc(OCC)cc3)C2=O)CC1", "z-score": 0.14},
      {"smiles": "CCS(=O)(=O)N1CCC(C(=O)N2CCC3(CC2)OCCO3)CC1", "z-score": 0.00257},
      {"smiles": "O=C(COc1ccccc1)N1CCN(C/C=C/c2ccccc2)CC1", "z-score": 0.702},
      {"smiles": "CN1CCC(N(C)c2nc(-c3ccc([N+](=O)[O-])cc3)nc3ccccc23)CC1", "z-score": 0.562},
      {"smiles": "C/C(=N\\Nc1ccccc1)c1c(O)n(C)c(=O)n(C)c1=O", "z-score": "3.74 (active)"},
      {"smiles": "CC1=NN(c2ccccc2)C(=O)C1/C=C1/C(=O)NC(=O)N(c2cccc(C)c2)C1=O", "note": "(stereo not given)", "z-score": -0.395},
      {"smiles": "CC1=NN(c2ccccc2)C(=O)C1/C=C1\\C(=O)NC(=O)N(c2cc(C)cc(C)c2)C1=O", "note": "(stereo not given)", "z-score": -0.0364},
      {"smiles": "Cc1ccc(N(C)C(=O)Oc2ccc(C(=O)c3ccc(Cl)cc3)cc2)cc1", "z-score": 0.23},
      {"smiles": "O=C1C2CCCN2C(c2ccc(Cl)c(Cl)c2)N1c1ccccn1", "note": "(stereo not given)", "z-score": -0.0899},
      {"smiles": "Cn1c(O)c(C=NCCN2CCNCC2)c(=O)n(C)c1=O", "z-score": -0.337},
      {"smiles": "N#CC1=C(N)Oc2c(c(=O)oc3ccccc23)C1c1ccncc1", "note": "(stereo not given)", "z-score": -0.0723},
      {"smiles": "N#Cc1cc2c(nc1SCC(=O)Nc1cc(Cl)ccc1Cl)C1CCN2CC1", "z-score": -1.88},
      {"smiles": "O=C(C1CCN(S(=O)(=O)c2ccccc2)CC1)N1CCC2(CC1)OCCO2", "z-score": 0.255},
      {"smiles": "COc1ccc(C2NCc3ccc4c(c3-n3cccc32)OCO4)cc1O", "note": "(stereo not given)", "z-score": 2.45},
      {"smiles": "Cc1ccccc1C(O)(Cc1ccccc1)C1CN2CCC1CC2", "note": "(stereo not given)", "z-score": -0.323},
      {"smiles": "c1cc2c(cc1CCNC1CCCCCC1)OCO2", "z-score": 0.232},
      {"smiles": "O=C(c1cc2ccccn2n1)N1CCC2(CC1)OCCO2", "z-score": "4 (active)"},
      {"smiles": "O=C(c1ccccc1F)c1cn(CC(=O)N2CCCCC2)c2ccccc12", "z-score": -0.152},
      {"smiles": "Cc1cccc(N2C(=O)NC(=O)/C(=C\\c3cc(C)n(-c4sc5c(c4C#N)CCCC5)c3C)C2=O)c1C", "z-score": 0.0132},
      {"smiles": "CC1CCC(NCCc2ccc3c(c2)OCO3)CC1", "note": "(stereo not given)", "z-score": 0.00241},
      {"smiles": "CCCNS(=O)(=O)c1ccc(OCC(=O)N2CCN(Cc3ccc4c(c3)OCO4)CC2)cc1", "z-score": -0.266},
      {"smiles": "CCOc1ccc(CC2C(=O)NC(=O)N(c3ccc(CC)cc3)C2=O)cc1", "note": "(stereo not given)", "z-score": -0.531},
      {"smiles": "c1ccc(CCNCc2ccccc2)cc1", "z-score": -0.78},
      {"smiles": "Clc1cccc(N2CCNCC2)c1Cl", "z-score": 0.654},
      {"smiles": "COc1ccc(C2NCc3ccccc3-n3cccc32)cc1", "note": "(stereo not given)", "z-score": 2.1},
      {"smiles": "Cn1c(O)c(C=NCc2ccco2)c(=O)n(C)c1=O", "z-score": -0.19},
      {"smiles": "CC(C)c1cccc(C(C)C)c1OCCn1ccnc1", "z-score": 2.23},
      {"smiles": "Cc1ccc(-c2nc(N(C)C3CCN(C)CC3)c3ccccc3n2)cc1", "z-score": 2.91},
      {"smiles": "C1=C(c2c[nH]c3ccccc23)CCNC1", "z-score": 1.29},
      {"smiles": "Cn1cccc1/C=C1\\C(=O)NC(=O)N(CCC2=CCCCC2)C1=O", "z-score": -0.117},
      {"smiles": "O=C1NC(=O)N(c2ccc3c(c2)OCO3)C(=O)/C1=C/c1ccc(N2CCCCC2)o1", "z-score": -0.618},
      {"smiles": "O=C(CN1C(=O)CN=C(c2ccccc2)c2ccccc21)NCc1ccco1", "z-score": -0.206},
      {"smiles": "CCOC(=O)C1C2NC(=O)N(Cc3ccccc3)C1(C)Oc1c(OC)cccc12", "note": "(stereo not given)", "z-score": 0.0221},
      {"smiles": "CC12CN3CC(C)(CN(C1)C3c1ccco1)C2=O", "note": "(stereo not given)", "z-score": 0.289},
      {"smiles": "OC12Oc3ccccc3C=C1N1CCC2CC1", "note": "(stereo not given)", "z-score": 2.17},
      {"smiles": "CC(=NCC1CCCO1)c1c(O)n(-c2ccc(Cl)cc2)c(=O)[nH]c1=O", "note": "(stereo not given)", "z-score": -1.18}
    ]}
  ]
}
